Data reported in the supplement of paper PMC11732987, “Enantioselective OTUD7B fragment discovery through chemoproteomics screening and high-throughput optimisation” (Communications Chemistry, 2025).
Unmarked numbers belong to inactive results.

molecular target: T1, VCPIP1 (UniProt Q96JH7); assay: log2 ratio of Biotin-Ahx-Ub-VS probe labelling (fragment/DMSO); higher = less target engagement (more negative = stronger competition), active = hit call of the paper (q ≤ 0.05, log2 ratio ≤ -1); conditions: compound concentration: 200 uM; treatment time: 3 h
T1 sequence (whole entry): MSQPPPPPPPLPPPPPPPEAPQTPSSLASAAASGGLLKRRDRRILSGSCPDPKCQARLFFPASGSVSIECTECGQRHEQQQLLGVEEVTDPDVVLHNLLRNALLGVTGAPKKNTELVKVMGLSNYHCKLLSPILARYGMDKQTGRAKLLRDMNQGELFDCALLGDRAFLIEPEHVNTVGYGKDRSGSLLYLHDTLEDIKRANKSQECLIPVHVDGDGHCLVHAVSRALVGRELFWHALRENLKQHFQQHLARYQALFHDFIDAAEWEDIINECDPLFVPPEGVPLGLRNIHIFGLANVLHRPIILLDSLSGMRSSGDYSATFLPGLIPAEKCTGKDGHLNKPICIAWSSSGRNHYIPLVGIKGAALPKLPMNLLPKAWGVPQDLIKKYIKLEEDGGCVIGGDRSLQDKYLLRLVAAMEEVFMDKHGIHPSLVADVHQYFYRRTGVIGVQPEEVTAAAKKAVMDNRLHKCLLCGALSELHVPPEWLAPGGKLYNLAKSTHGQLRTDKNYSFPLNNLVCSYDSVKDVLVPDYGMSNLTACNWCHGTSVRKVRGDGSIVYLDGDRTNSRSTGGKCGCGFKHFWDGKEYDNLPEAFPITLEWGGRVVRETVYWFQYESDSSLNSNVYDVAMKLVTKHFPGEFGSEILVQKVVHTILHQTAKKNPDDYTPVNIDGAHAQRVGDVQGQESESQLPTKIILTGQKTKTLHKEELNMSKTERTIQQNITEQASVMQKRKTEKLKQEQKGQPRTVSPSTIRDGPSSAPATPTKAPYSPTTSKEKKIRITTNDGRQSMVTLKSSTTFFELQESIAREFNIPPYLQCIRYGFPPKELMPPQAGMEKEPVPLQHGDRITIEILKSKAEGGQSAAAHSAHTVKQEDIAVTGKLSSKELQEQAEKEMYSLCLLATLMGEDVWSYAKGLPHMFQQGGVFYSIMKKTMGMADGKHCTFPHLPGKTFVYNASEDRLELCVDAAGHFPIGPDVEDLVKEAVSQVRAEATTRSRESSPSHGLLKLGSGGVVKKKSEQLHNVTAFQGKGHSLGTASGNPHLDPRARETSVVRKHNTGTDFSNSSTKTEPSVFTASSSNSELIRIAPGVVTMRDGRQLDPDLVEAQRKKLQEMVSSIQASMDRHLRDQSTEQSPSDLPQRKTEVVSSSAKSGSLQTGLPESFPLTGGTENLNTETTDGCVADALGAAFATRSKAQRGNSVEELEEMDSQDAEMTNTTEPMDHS
Description: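 Competitive ABPP in HEK293T cell lysate. Lysates were treated with each chloroacetamide fragment at 200 µM for 3 h, then with Biotin-Ahx-Ub-VS (0.5 µM, 1 h), NeutrAvidin-enriched and analysed by diaPASEF LC-MS/MS. Protein LFQ was median-normalised; average log2 ratio is fragment/DMSO from an unpaired t-test (n=3 treated, n=44 DMSO). Hits: q ≤ 0.05, log2 ratio ≤ -1, unique peptides ≥ 2.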

| Compound | log2 ratio of Biotin-Ahx-Ub-VS probe labelling |
| --- | --- |
| O=C(CCl)N1CCC(O)(Cc2ccc(F)cc2)C1 (stereo not given) | -2.24 (active) |
| Cc1cccc(N2CCC(NC(=O)CCl)C2=O)c1 (stereo not given) | -1.91 (active) |
| O=C(CCl)NC1CCN(C(=O)C2CCCCC2)CC1 | -0.826 |
| CS(=O)(=O)c1ccc(NC(=O)CCl)cc1 | -1.23 (active) |
| O=C(CCl)Nc1ccccc1C(F)(F)F | -0.635 |
| O=C(CCl)N1CCN2C(=O)CCC2C1 (stereo not given) | -0.0347 |
| O=C(CCl)N1CCN(C(=O)N2CCCCC2)CC1 | -0.906 |
| Cc1ccc(-c2nnc(C)[nH]2)c(NC(=O)CCl)c1 | -2.55 (active) |
| Cc1ccccc1C1(CNC(=O)CCl)CCOCC1 | -0.843 |
| COc1ccc(CN(C)C(=O)CCl)cc1 | -1.54 (active) |
| Cl.O=C(CCl)N1CCC(n2nc3ccccc3n2)CC1 | -2.56 (active) |
| O=C(CCl)NCc1noc(C2CC2)n1 | -0.61 |
| O=C(CCl)NC1CCCCNC1=O (stereo not given) | -0.603 |
| CCN(Cc1ccc(C#N)cc1F)C(=O)CCl | -0.594 |
| O=C(CCl)N1CCc2[nH]c3ccccc3c2C1 | -2.89 (active) |
| Cc1ccc(N(CCC#N)C(=O)CCl)cc1C | -2.17 (active) |
| O=C(CCl)N1CCOC2(CCC2)C1 | -0.0688 |
| CCC1c2ccsc2CCN1C(=O)CCl (stereo not given) | -0.892 |
| Cc1cccc(NC(=O)CCl)c1C | -0.666 |
| Cc1ccc(CN(CCO)C(=O)CCl)cc1 | -0.862 |

| Compound | log2 ratio of Biotin-Ahx-Ub-VS probe labelling |
| --- | --- |
| CN(CCc1ncc(Br)cn1)C(=O)CCl.Cl | -2.5 (active) |
| CC(NC(=O)CCl)c1cccc2ccccc12 (stereo not given) | -1.05 (active) |
| NC(=O)C(Cc1ccccc1)NC(=O)CCl (stereo not given) | -0.38 |
| Cl.O=C(CCl)N1CCc2ncncc2C1 | -0.0226 |
| NC(=O)C1CCCN(C(=O)CCl)C1 (stereo not given) | -0.167 |
| O=C(CCl)Nc1cccc2ncccc12 | -0.848 |
| CC(O)CC1CCN(C(=O)CCl)CC1 (stereo not given) | -0.106 |
| CN(C)S(=O)(=O)c1ccccc1CNC(=O)CCl | -1.15 (active) |
| Cc1ccc(C)c(Oc2ccc(CNC(=O)CCl)cn2)c1.Cl | -1.8 (active) |
| O=C(CN1CCN(C(=O)CCl)CC1)Nc1cccc(F)c1 | -0.698 |
| CC1Cc2ccccc2N1C(=O)CCl (stereo not given) | -1.3 (active) |
| CC(C)n1nccc1NC(=O)CCl | -0.897 |
| CC1CN(c2ccc(NC(=O)CCl)cc2)CC(C)O1 (stereo not given) | -0.624 |
| O=C(CCl)N1CCOCC1C1CC1 (stereo not given) | -0.493 |
| CC1(NC(=O)CCl)CCS(=O)(=O)C1 (stereo not given) | -0.848 |
| O=C(CCl)Nc1ccc(Cl)c(F)c1 | -1.86 (active) |
| NC(=O)C1CCCCN1C(=O)CCl (stereo not given) | -0.253 |
| CN1c2ccccc2C(NC(=O)CCl)CS1(=O)=O (stereo not given) | -2.14 (active) |
| Cl.O=C(CCl)N1CCN(Cc2ccccc2)CC1 | -0.476 |
| CN(CCC(O)c1ccc(Br)cc1)C(=O)CCl (stereo not given) | -2.63 (active) |
